An excerpt weighted towards active compounds, which were near 2% of everything screened.
CHT allo act: allosterically activates the human high affinity choline transporter; Q9GZV3; CHT-expressing cells, membrane potential dye, choline EC20; active compounds read high; LV-AA mutant CHT in HEK293 cells; B-score at 10 µM; actives 0.49% (n = 310,000);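 active means initial fluorescence not abnormally high and integrated response B-score, plate-corrected, over 3 SD above library mean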
TAG inh: inhibitors of triacylglycerol accumulation | H9c2 cells, Nile Red lipid (TAG) fluorescence; cells loaded with 200 µM oleic acid | inhibition, % at 12.5 µM | actives 0.66% (n = 230,000);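 active means pattern-corrected inhibition of lipid staining of at least 50% with the nuclear-stain viability signal not falling by more than 50%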;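 further: 0% = DMSO wells and 100% = triacsin C control wells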
Kir21 inh: Kir2.1 (mouse) channel inhibition. P35561. HEK293-Kir2.1, FluxOR thallium flux fluorescence; active compounds read low. B-score at 10 µM. actives 0.85% (n = 310,000). AID 1672;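 active means fluorescence ratio B-score at or below minus 3 SD of library scores, with starting-brightness B-score within 2 SD, cut at about -4.2 in these data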;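 further: channel flux triggered by added potassium and thallium sulfate stimulus; B-score of peak minus minimum fluorescence over baseline after thallium stimulus; more negative B-score means stronger Kir2.1 block with less thallium influx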
Target sequence (P35561 whole entry, looked up): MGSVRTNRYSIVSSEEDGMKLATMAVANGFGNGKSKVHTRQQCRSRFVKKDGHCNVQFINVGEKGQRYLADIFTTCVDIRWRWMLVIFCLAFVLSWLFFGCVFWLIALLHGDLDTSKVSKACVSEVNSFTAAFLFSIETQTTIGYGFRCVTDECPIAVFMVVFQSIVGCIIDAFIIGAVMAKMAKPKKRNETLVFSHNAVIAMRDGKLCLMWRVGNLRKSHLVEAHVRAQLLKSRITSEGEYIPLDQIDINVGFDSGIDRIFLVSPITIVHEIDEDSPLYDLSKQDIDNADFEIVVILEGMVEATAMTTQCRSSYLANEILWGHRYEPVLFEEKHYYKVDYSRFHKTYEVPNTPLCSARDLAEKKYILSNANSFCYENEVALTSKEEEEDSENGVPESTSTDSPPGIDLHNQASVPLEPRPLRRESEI
CHT inh: inhibitors of human choline transporter CHT. actives 0.86% (n = 310,000). Q9GZV3. CHT-expressing cells, membrane potential dye, choline response; active compounds read low. B-score at 10 µM;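 active means B-score over 3 SD under the library average, and starting fluorescence ratio not unusually high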;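 further: choline stimulus applied at its EC90 after an EC20 pre-addition; B-score computed on integrated fluorescence ratio after choline addition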
CHT act confirm: confirmation of human choline transporter (CHT) activators | CHT-expressing cells, membrane potential dye fluorescence (FDSS); % of choline EC20–EC90 response window; HEK293 expressing CHT LV-AA mutant; choline added at its EC20 | activation, % at 10 µM | AID 504833 | actives 91% (n = 2,500) | shares compounds with CHT allo act;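 active means primary screen active, with duplicate mean activation above negative control mean plus 3 SD, cut at about 11% in these data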
HEK293 MP dye: counter-screen for CHT activators: effect in parental HEK293 cells; shares compounds with CHT allo act; membrane potential dye fluorescence (FDSS); measured after EC20 choline addition; ratio readout change at 10 µM, hits read low; actives 62% (n = 2,500);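 active means duplicate-averaged ratio beyond 3 SD from buffer wells, up or down, though filed actives are nearly all decreases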
Active calls of the source: *; i = inactive; nt = no result given.

SMILES | CHT allo act | TAG inh | Kir21 inh | CHT inh | CHT act confirm | HEK293 MP dye
O=C(NCCOc1ccccc1)c1ccccc1Cl | i | nt | 1.3 | i | nt | nt
CC(C)N(CCNCC(O)COc1ccc(C(C)(C)c2ccccc2)cc1)C(C)C (configuration not stated) | i | 9 | -1.7 | i | nt | nt
Cc1c2cccn2cc[n+]1C | 6.6* | 7 | 1.3 | i | 58* | -53*
CN(C)c1cc[n+](CC(=O)Nc2ccc([N+](=O)[O-])cc2Cl)cc1 | 6.5* | -25 | 1.3 | i | 5 | -33*
CCOC(=O)CN(C(=O)CNC(=O)c1cccs1)C(C(=O)NC1CCCCC1)c1cccs1 (configuration not stated) | i | -4 | -0.17 | i | nt | nt
Cc1cccn2c(=O)c3cc(C(=O)N4COCC4(C)C)sc3nc12 | i | 0 | -0.91 | i | 35* | -30*
O=C(C1CC1)N1CCN(c2ccnc3cc(Cl)ccc23)CC1 | 7.3* | nt | -0.65 | i | 65* | -67*
Cc1c(CCOC(=O)c2cc([N+](=O)[O-])cc([N+](=O)[O-])c2)sc[n+]1CC(=O)c1ccccc1 | i | 11 | -0.01 | i | 32* | i
CCC1(CC)NC(=O)N(CC(=O)Nc2ccc(OCc3ccccc3)cc2)C1=O | nt | 12 | nt | nt | nt | nt
Cc1ccc(S(=O)(=O)N2[C@@H](c3ccc(F)cc3)C(C(=O)O)=CC[C@H]2c2ccc(Cl)cc2)cc1 | i | nt | nt | i | nt | nt
CCc1cc2c(N3CCN(c4ccccc4)CC3)ncnc2s1 | i | nt | 1 | i | 16* | i
CCCCNC(=O)c1onc(CSc2ccccc2)c1C(=O)O | i | 3 | 0.83 | i | nt | nt
CNc1ccc(/C=C/C(=O)c2cccc3ccccc23)cc1[N+](=O)[O-] | i | -16 | 0.74 | i | nt | nt
CN(C1=NC(=O)C(CC(=O)O)S1)c1ccc(O)cc1 (configuration not stated) | i | 15 | 0.89 | i | nt | nt
CCOc1ccccc1NC(=O)c1ccc(Cl)c(NC(=O)CC(c2ccccc2)c2ccccc2)c1 | i | nt | -0.04 | i | nt | nt
CC(C)(C)N(NC(=O)c1ccccc1)C(=O)c1cccc(C(=O)N(NC(=O)c2ccccc2)C(C)(C)C)c1 | 8.5* | nt | 0.98 | i | 35* | i
Cc1cc(C[n+]2ccccc2)c2nsnc2c1 | 10* | nt | 1.4 | i | 45* | -72*
O=C(NCCO)c1ccc2c3n(nc2c1)-c1ccc(Cl)cc1CO3 | 8.6* | nt | 0.8 | i | 20* | -23*
COc1ccc(N2CC(NC(=O)N3CCN(c4ccccc4)CC3)CC2=O)cc1 (configuration not stated) | i | 11 | 1.7 | i | nt | nt
O=C(CSc1nnc(Cc2cccs2)n1C1CCCCC1)N1CCCc2ccccc21 | 6.4* | -10 | -3.4 | i | 31* | i
CCOc1ccc(/C(O)=C2/C(=O)C(=O)N(CCCN3CCOCC3)C2c2ccc(F)cc2)cc1C (configuration not stated) | i | nt | 0.17 | i | nt | nt
Cc1cccc(CN2CCC(CNC(=O)CSc3cc(=O)n(C)c4cc(Cl)ccc34)CC2)c1 | 6.4* | 15 | -0.51 | i | 21* | i
COc1ccc(N2CCN(C(=O)COC(=O)c3ccccc3OCc3ccc(F)cc3)CC2)cc1 | 6.8* | -8 | -0.42 | i | 20* | i
CCN(CC)CCn1c2ccc(F)cc2c2nc(C)sc21 | i | nt | -0.87 | i | 27* | -63*
c1cc2nncn2nc1N1CCCC1 | i | -13 | 2.8 | i | nt | nt
SMILES | CHT allo act | TAG inh | Kir21 inh | CHT inh | CHT act confirm | HEK293 MP dye
Cn1c(=O)c(=O)n(C)c2cc(N3CCOCC3)c(NS(=O)(=O)c3ccc([N+](=O)[O-])cc3)cc21 | i | nt | -0.32 | i | nt | nt
CCOC(=O)c1cc(CC)sc1NC(=O)COC(=O)C1CCC1 | i | 5 | -0.64 | i | nt | nt
CCn1cc(C(=O)OC)c(=O)c2ccc(C)nc21 | 12* | 22 | 0.62 | i | 79* | -75*
CCN(c1ccccc1)S(=O)(=O)c1ccc(C(=O)N(CCCN(C)C)c2nc3cc4c(cc3s2)OCO4)cc1 | i | 3 | 0.46 | i | 43* | -37*
CCNS(=O)(=O)c1ccc(CCC(=O)N2CCC(C)CC2)cc1 | i | -8 | -0.22 | i | nt | nt
CCOC(=O)c1sc2ncnc(N3CCN(CC)CC3)c2c1C | i | nt | -1.8 | i | 45* | -43*
Cc1c(CCOC(=O)c2cc([N+](=O)[O-])cc([N+](=O)[O-])c2)sc[n+]1CCCCS(=O)(=O)[O-] | i | -4 | -0.06 | i | 12* | -21*
COc1ccc(Br)cc1/C=C/C(=O)OCC(=O)NCCc1ccc(S(N)(=O)=O)cc1 | nt | 1 | nt | nt | nt | nt
CC(C)(C)c1ccc(NC(=O)Nc2ccc3ccccc3n2)cc1 | i | 38 | 0.54 | i | nt | nt
OCCNCc1cc(Br)ccc1OCc1ccccc1 | i | nt | 0.02 | i | nt | nt
CC(NC(=S)Nc1ccc([N+](=O)[O-])cc1)c1ccncc1 (configuration not stated) | i | -1 | 0.23 | i | nt | nt
CNC(=O)C[C@H]1C(=O)N(C2CCCCC2)C[C@@H]1CSC | nt | 1 | nt | nt | nt | nt
COC(=O)COc1ccc(/C=N/NC(=O)c2ccc(N(Cc3ccccc3)S(C)(=O)=O)cc2)cc1 | i | nt | 0.73 | i | nt | nt
COc1ccc(NC(=S)NC(C)c2ccncc2)cc1OC (configuration not stated) | i | 6 | nt | i | 18* | i
Cc1nnc2n(-c3ccccc3)c(=O)c3c4c(sc3n12)CCCC4 | 6.5* | nt | -0.1 | i | 26* | -40*
COc1ccc([C@H]2[C@H](C(=O)C(C)(C)C)N3N=Cc4ccccc4C3[C@]23N=C(c2ccccc2)OC3=O)cc1 (some centres not stated) | i | 12 | -1 | i | nt | nt
CC(NC(=O)Cn1c(NCCO)nc2ccccc21)C1CC2CCC1C2 (configuration not stated) | i | 10 | -2.2 | i | 38* | i
Cc1ccc(C2=NN(C(=O)CSc3nnnn3C)C(c3ccco3)C2)cc1 (configuration not stated) | nt | 19 | nt | nt | nt | nt
Cc1onc(-c2ccccc2Cl)c1C(=O)N1CCN(C=O)CC1 | i | 10 | 0 | i | nt | nt
Cc1cnc(C(=O)Nc2cc(S(=O)(=O)N3CCOCC3)ccc2N2CCN(C)CC2)cn1 | 9.7* | nt | -0.5 | i | 51* | -57*
Cc1ccc2nc(CCc3ccc(N)cc3)[nH]c2c1 | i | -8 | 1.4 | i | nt | nt
Cc1c(C(c2cccc([N+](=O)[O-])c2O)c2c(C)n(C)n(-c3ccccc3)c2=O)c(=O)n(-c2ccccc2)n1C | i | nt | 2.6 | i | nt | nt
Cc1ccc(NCC(=O)Nc2ccc(F)c(Cl)c2)cc1S(=O)(=O)N1CCOCC1 | nt | 1 | nt | nt | nt | nt
